Here are results for 25 molecules from PubChem BioAssay (NCI).

The structures appear in SMILES notation. Where “and” joins values, the source holds several entries; their conditions need not be identical. Equal entries are not always repeated. Compounds without any hit were thinned out: in the full panel of roughly 79,000, 15% have a hit. Calls of active or inactive are those of the source. Rule as the data show it: active = growth inhibition above about 70%; inactive = the rest.

This test can be described thus: NCI Yeast Anticancer Drug Screen. Data for the bub3 strain (AID 167). The conditions noted are these: S. cerevisiae bub3 mutant strain, at 50.0 µM (retest, dose inferred, filed as 5.0), stronger effect = higher value. The procedure, abridged:
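Whole-cell yeast assay. The mutant strain was incubated with compounds, and growth inhibition was determined by comparison with vehicle-treated cells.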
`COc1ccc2[nH]c3c(C)c4ccncc4c(C)c3c2c1`: the growth inhibition is 99% (active).

Turning to `CC(=O)OC1OC(CI)C(OC(C)=O)C(OC(C)=O)C1OC(C)=O` (stereo not given), the growth inhibition was 69% (inactive). For the molecule `Oc1cc2c(cc1C(c1ccc3c(c1)OCO3)N1CCN(C(c3ccc4c(c3)OCO4)c3cc4c(cc3O)OCO4)CC1)OCO2` (stereo not given), the growth inhibition is -1% (inactive). `O=Cc1cc(Br)ccc1O`: the growth inhibition was 97% (active) and 88% (active).

For the molecule `Cc1n(-c2ccccc2)c2c([n+]1Cc1ccc([N+](=O)[O-])cc1)C(=O)c1ccccc1C2=O`, the growth inhibition was 98% (active).

Turning to `Nc1ncnc2c1ncn2CCCl`, the growth inhibition was 6% (inactive).

For `CCOc1ccc2ccccc2c1C(Cc1ccc(Cl)cc1)NCCO` (stereo not given), the growth inhibition is -3% (inactive). With `COc1ccc(Oc2ccccc2N)cc1` the figure was 93% (active); with `O=C1C(Cl)=C(Cl)C(Cl)(Cl)C(Cl)=C1Cl`, 99% (active) and 100% (active); with `CCCCCCCCCCCC(=O)CN1CCOCC1`, 99% (active). On to `CC[C@](O)(CC(=O)O[C@H]1C(=O)O[C@@H]2C[C@H]3C(C)=CC(=O)[C@@H](O)[C@]3(C)[C@H]3[C@@]4(O)OC[C@]32[C@@H]1[C@@H](C)[C@H]4O)C(C)C`, for which the growth inhibition is 98% (active). For `O=C1Nc2ccccc2C1(O)C/C(=N/O)c1ccc2ccccc2c1` (stereo not given), the growth inhibition is 77% (active). To `NNC(=O)c1ccc(NC(=O)CSc2nc3ccccc3s2)cc1` belongs 82% (active); to `C[C@H]1CC[C@H]([C@@H](C)[C@H]2[C@@H](O)C[C@H]3[C@@H]4CC[C@H]5C[C@@H](O)CC[C@]5(C)[C@H]4CC[C@]23C)NC1`, 98% (active) and 92% (active). Consider `O=C1/C(=C/c2ccc(Cl)cc2)CNC/C1=C\c1ccc(Cl)cc1`, for which the growth inhibition is 85% (active) and 95% (active). As for `CCN(CC)c1ccc(/C=C/c2ccnc3ccccc23)cc1`, the growth inhibition was 98% (active) and 99% (active). `c1ccc(-c2[nH]c3ccccc3c2-c2ccccn2)cc1`: the growth inhibition is 2% (inactive). Consider `Nc1cc2c(cc1Cl)[nH]c(=O)c1cc(Cl)ccc12`, for which the growth inhibition was 10% (inactive). For `C1=C(c2ccccc2)N(CCc2ccccc2)C(c2ccccc2)=CN1Cc1ccccc1`, the growth inhibition is 95% (active).

Regarding `c1ccc(-c2nc3ccccc3[nH]2)cc1`, the growth inhibition was 24% (inactive). On to `O=Cc1cc([N+](=O)[O-])cc(CCl)c1O`, for which the growth inhibition is -32% (inactive).

As for `COC(=O)[C@]1(C)CCC[C@]2(C)c3ccc(C(C)C)cc3CC[C@@H]12`, the growth inhibition is 43% (inactive). To `CCOC(=O)c1ccc(NCc2ccc3ccccc3n2)cc1` belongs 55% (inactive); to `CCCCCCCCCCCCCCCC(=O)NCC[N+](C)(C)C`, 100% (active); to `c1ccc2c(c1)CNc1ccccc1-2`, 60% (inactive).
